Screening data as filed in PubChem BioAssay.
FBPA coupling cs: counter-screen for Giardia aldolase inhibitors: coupling enzyme system; coupling enzyme system counterscreen, AmpLite Red fluorescence; activity change, negative = inhibition, % at 58.2 µM, hits read low; hit rate 0.67% among 290,000; in the data active = activity change below about -30%
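Coupling enzymes only (glyceraldehyde-3-phosphate) + compound, at 57.5 uM final, 10 min RT; add substrate/coupling/AmpLite Red mix, 20 min RT; fluorescence ex 525/em 598 nm. Actives flag coupling-system interference.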
USP1 inh: USP1/UAF1 (human) deubiquitinase inhibition; hit rate 0.23% among 390,000; Potency, µM (top dose mostly 57.1 µM), without a hit: at the top dose activity change, negative = inhibition, hits mostly inhibitors; recombinant USP1/UAF1, Ub-Rhodamine cleavage fluorescence; also: potency is read from the fitted curve at half-maximal effect; nearly all actives have a fitted effect of over 60% in size
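1 nM enzyme complex + cpd, 15 min RT; start with Ub-Rho 150nM final; kinetic fluorescence ex 480/em 540, 6 reads q60 s. Buffer 50mM HEPES pH 7.8, 0.5mM EDTA, 0.1 mg/ml BSA, 1mM TCEP, 0.01% Tween-20.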
Tau fibril FP: inhibitors of human tau fibril formation; Potency, µM (titrated, usually from 57.7 µM), for inactives: top-dose activity, negative = inhibition, usual class: inhibitors; AID 1468; hit rate 0.39% among 280,000; K18 P301L tau heparin fibrillization, Alexa594 FP, 6 h; also: potency is read from the fitted curve at half-maximal effect; nearly all actives have a fitted effect of over 55% in size
Target sequence (P10636 561-689 P618L limits assumed): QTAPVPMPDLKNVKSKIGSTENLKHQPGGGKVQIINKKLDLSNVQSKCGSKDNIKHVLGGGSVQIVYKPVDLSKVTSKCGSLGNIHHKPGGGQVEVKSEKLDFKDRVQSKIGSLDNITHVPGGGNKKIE
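FP of Alexa 594-tau after heparin (20 uM) induction. Substrate: human K18 P301L, 15 uM unlabeled, 0.24 uM labeled. Buffer 100 mM sodium acetate pH 7. 6 hr, 37 C.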
Tau fibril ThT: inhibitors of human tau fibril formation, thioflavin T binding | P10636 | recombinant tau K18 P301L, heparin-induced fibrillization, ThT fluorescence | Potency, µM (titrated, usually from 57.4 µM), without a hit: at the highest dose activity, negative = inhibition, hits mostly inhibitors | hit rate 2.1% among 270,000 | AID 1460; also: potency is read from the fitted curve at half-maximal effect; nearly all actives have a fitted effect of over 55% in size
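K18 P301L tau (15 uM + 0.24 uM Alexa 594-tagged), heparin 20 uM, NaOAc pH 7, 6 h 37 C; ThT 30 uM, 1 h RT, ex 450/em 510 nm.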
Tau fluor counter: counter-screen for tau fibril formation inhibitors; tau K18 P301L (four-repeat tau fragment) Alexa594 fluorescence, heparin fibrillization; Potency, µM (series often up to 57.7 µM), for the others: at the highest dose activity change, negative = decrease; hit rate 0.93% among 280,000; AID 1463; also: potency is read from the fitted curve at half-maximal effect; nearly all actives have a fitted effect of over 55% in size
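Human K18 P301L tau (15 uM unlabeled plus 0.24 uM Alexa 594-labeled, final) in 100 mM sodium acetate pH 7 was mixed with compound and 20 uM heparin and incubated 6 hr at 37 C.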
Starred values were filed as active, the others as inactive; u = inconclusive; x = no result given; ! = not confirmed by another sample; [ ] = another dose, or the depositor's remark. The list is not random: actives were taken first. Their share in the collection is about 2.3%. Unless noted, calls follow the shape of the dose curve; as a rule, active = well fitted curve in the direction sought with a large enough effect; inconclusive = small, poorly fitted or top-dose-only effect, or another doubt; inactive = no such curve, though single readings can be large; an effect the other way counts as inactive or inconclusive. % is scaled to controls: 0 for no effect and ±100 for the full control effect.

SMILES	FBPA coupling cs	USP1 inh	Tau fibril FP	Tau fibril ThT	Tau fluor counter
Cc1ccccc1-n1c(C)cc(/C=N/Nc2ccc([N+](=O)[O-])cn2)c1C	-2	-14%	3%	4.5µM*	u
COc1ccc(C(C)C)cc1S(=O)(=O)NCCc1c(C)[nH]c2ccc(C)cc12	x	-9%	u	u	10µM*[quencher]
O=[N+]([O-])c1cc(C(F)(F)F)cc([N+](=O)[O-])c1NCCNC(=S)Nc1cccc(F)c1	-3	-15%	-7%	u	8.9µM*[quencher]
O=C(NCCc1c[nH]c2ccccc12)c1cc2sccc2n1Cc1ccccc1	-4	-7%	-7%	-18%	8.9µM*[quencher]
COc1ccc(-c2oc(NC(=O)CSc3ncn[nH]3)c(C#N)c2-c2ccc(OC)cc2)cc1	9	-11%	0%	u	14µM*[quencher]
O=C(Nc1cc(S(=O)(=O)N2CCOCC2)ccc1N1CCCC1)c1ccc2c(c1)S(=O)(=O)c1ccccc1C2=O	5	u	u	25µM*	u
COc1ccc(N/C=C2\C(=O)CCc3c2oc2cc(Cl)c(O)c(Cl)c32)cc1	6	-18%	16%	2.5µM*	u
CCOC(=O)C1=C(C)Nc2ccc(C)cc2S1	-2	-16%	-8%	16µM*	u
COc1ccc(OC)c(NC(=O)CSc2nccn2-c2cc(C)cc(C)c2)c1	x	-22%	6%	-8%	-23%
O=S(=O)(Nc1cc(Sc2ncn[nH]2)c(O)c2ccccc12)c1ccccc1	-55*	2.2µM*	25µM*	11µM*	u
[O-]/C(=C(\C(=S)Nc1cccc2ccccc12)[n+]1ccccc1)c1ccc(Cl)s1	-39*	-5%	5%	7%	8%
COc1ccc(/C=N/Nc2ccc(C(=O)O)cc2)cc1Br	6	-33%	7%	7.1µM*	u
COc1ccc(NC(=O)CSc2nc(N)c(C(=O)Nc3ccc(N(C)C)cc3)s2)cc1	1	-11%	15%	2.5µM*	u
COC(=O)c1scc(-c2ccc(C)cc2)c1S(=O)(=O)N1CCN(c2ccccc2)CC1	x	2%	11%	-7%	-20%
COc1cccc(N=Nc2c(=O)[nH]n3c(=O)cc(C)[nH]c23)c1	-1	-17%	6%	16µM*	-20%
O=C(Nc1ccccc1N1CCOCC1)c1cc2ccccc2o1	0	-9%	x	x	x
CC(=O)C1=C(C)OC(N)=C(C#N)C1c1cccnc1 (configuration not stated)	-33*	-20%	-17%	u	-8%
CCN(CC)c1ccc(NC(=O)c2cc(S(=O)(=O)N3CCc4ccccc43)cn2C)c(C)c1	x	0%	-2%	-7%	-16%
Cc1ccc(C(=O)NC(=S)Nc2cccc3nsnc23)cc1	-29	-15%	u	13µM*	-22%
COc1ccc(CCNc2ncnc3c2nnn3C)cc1OC	x	-7%	-1%	1%	7%
O=C(N/N=C/c1c[nH]c2ccccc12)c1ccn(Cc2ccc(Cl)cc2Cl)n1	1	-8%	17%	u	13µM*[quencher]
C=C(C)COc1ccc(-c2[nH]ncc2-c2ccccc2)c(O)c1	-1	-22%	-5%	-15%	18µM*[quencher]
CCC(=O)Nc1nc(C)c(-c2csc(Nc3ccc(C(=O)O)cc3)n2)s1	-2	u	x	x	x
Cc1ccc(-n2c(N)c(C(=O)N3CCCCC3)sc2=S)cc1	2	-13%	9%	u	-20%
CC(=O)c1c(N2CCN(c3cccc(Cl)c3)CC2)nc(=S)n(-c2ccccc2)c1C	-3	-37%	-2%	-18%	-12%
SMILES	FBPA coupling cs	USP1 inh	Tau fibril FP	Tau fibril ThT	Tau fluor counter
COC1=C(Nc2ccc(C)cc2)C(=O)c2ccccc2C1=O	-32*	-18%	u	8.9µM*	u
COc1ccc(NC(=O)C(C)Sc2cc(-c3ccccc3)nc(C)n2)cc1Cl (configuration not stated)	x	6%	-9%	-9%	-28%
C=CCN1C(=O)/C(=C/c2ccc(OC)cc2)S/C1=N/c1nccs1	-1	-15%	-8%	-3%	-16%
CCOc1ccc(CCNC(=O)c2cc(=O)[nH]c3ccc(S(=O)(=O)N4CCCCC4)cc23)cc1OCC	x	-27%	-6%	11%	-1%
CC(C)COC(=O)c1cccc2c1-c1ccccc1/C2=N\O	1	-14%	28µM*	-5%	-29%
O=C1C(Cl)=C(N2CCN(Cc3ccccc3)CC2)C(=O)N1c1ccccc1	0	-31%	25µM*	16µM*	u
CN(C)c1ccc(/C=C/c2cccc[n+]2[O-])cc1	0	u	2%	-4%	-4%
COCCNC(=O)Cn1cc(/C=N/NC(=O)c2ccc(Oc3ccc(O)cc3)cc2)c2ccccc21	0	u	16%	u	18µM*[quencher]
Oc1ccc(NCc2ccccc2OCc2ccccc2)cc1	-48*	u	13µM*!	14µM*	10µM*[quencher]
CCCc1cc(=O)[nH]c(SCC(=O)CSc2nc(CCC)cc(=O)[nH]2)n1	1	-23%	u	16µM*	-26%
COc1ccc2nc(NC(=O)Nc3ccccc3)sc2c1	4	-21%	-14%	u	u
O=C(Nc1nnc(C(F)(F)F)s1)c1ccc(Br)s1	-34*	-2%	3%	10%	2%
Clc1cccc(N/N=C/c2ccc(N3CCOCC3)cc2)c1	-1	-26%	14%	u	u
CC1CN(C(=O)N2CCC(C(=O)NCCCc3ccccc3)CC2)c2ccccc2O1 (configuration not stated)	x	-22%	u	-11%	-14%
COc1ccc(S(=O)(=O)c2c(SC)nn(CC(=O)Nc3cccc(C)c3C)c2N)cc1	x	-23%	-8%	1%	u
CCOCCCNC(=O)c1c[nH]c2ccc(S(=O)(=O)Nc3cccc(OC)c3)cc2c1=O	6	-8%	1%	0%	3%
CCOC(=O)c1ccc(NC(=S)N2CCSC2c2ccc(OC)cc2)cc1 (configuration not stated)	-3	-13%	25µM*	u	u
Cc1c(C=O)c(Cl)n(C)c(=O)c1C#N	-46*	u	-8%	u	-2%
COc1ccc(/C=C2\SC(=S)N(C(Cc3ccccc3)C(=O)O)C2=O)cc1 (configuration not stated)	10	-10%	-11%	u	-7%
Cc1ccc(-c2csc(N/N=C/C=C/c3ccccc3)n2)cc1	1	4%	15%	u	u
Cc1nn2c(C(F)(F)F)cc(-c3ccc(OC(C)C)cc3)nc2c1C#N	x	-6%	1%	-9%	-12%
CCOc1cc(N2CCOCC2)c(OCC)cc1NC(=O)c1ccccc1C	-2	-1%	8%	-1%	-6%
Cc1ccc(/C=N/NC(=O)c2cccc([N+](=O)[O-])c2)o1	-1	-15%	7%	-17%	-8%
COc1ccccc1NC(=O)c1c(N=Cc2c(O)ccc3ccccc23)cnn1C	-40*	-3%	u	u	u
O=c1[nH][nH]c2c(N=Cc3ccccc3O)ccc(F)c12	-34*	28µM*	7.9µM*	3.5µM*	3.5µM*[quencher]
COCCCNC(=O)CC(=O)N/N=C\c1ccc(SC)cc1	-70*	-11%	0%[2.34 µM]	10%	5%[2.34 µM]
